Source: PubChem (National Center for Advancing Translational Sciences (NCATS))
Only some compounds are listed: those with a hit (about 7.5% of all), similar ones and a draw of the others.
SMN2 splice up: SMN2 splice variant enhancement | Potency, µM (titrated, usually from 46.1 µM), for the others: top-dose activity change, positive = activation, usual class: activators | HEK293 SMN2-luciferase splicing reporter, luminescence, 30-36 h | 2.8% of 210,000 active | AID 1458; note: % of control where 0% means no effect; nearly all actives have a fitted effect of over 55% in size
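HEK293 cells carry an SMN2 minigene-luciferase reporter in which exon 7 inclusion puts luciferase in frame. Cells were seeded at 2000 cells/well, attached for 10-12 hours, then exposed to compounds for 30-36 hours at 37C before ONE-Glo luminescence.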
Rab9 prom act: activators of Rab9 promoter; Huh7 Rab9 promoter-luciferase reporter, luminescence, 24 h; Potency, µM (titrated, usually from 9.22 µM), without a hit: at the top dose activation, negative = inhibition, actives largely listed as activators; 2.8% of 320,000 active; AID 485297; note: % of control where 0% means no effect; nearly all actives have a fitted effect of over 60% in size
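Rab9 promoter-driven luciferase in stably transfected Huh7 cells; 1500 cells/well rested 2 h, exposed to compound in DMSO for 24 h at 37 °C, 5% CO2. Luminescence read 10 min after adding luciferase reagent at ambient temperature.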
NPC1 prom act: activates the NPC1 promoter; Huh7 NPC1 promoter luciferase reporter, 24 h; Potency, µM (titrated, usually from 9.22 µM), for inactives: at the highest dose activation, hits mostly activators; 2.4% of 320,000 active; note: % of control where 0% means no effect; nearly all actives have a fitted effect of over 60% in size
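Quantitative HTS used a cell-based reporter: Huh7 cells stably bearing the NPC1 promoter upstream of luciferase were treated with compounds for 24 h, and promoter activation was read as luminescence.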
FLuc counter: counter-screen for miR-21 project: firefly luciferase inhibitors or activators | Potency, µM (series often up to 57.5 µM), for inactives: at the top dose activity change, negative = inhibition, usual class: inhibitors | 6.9% of 360,000 active | purified FLuc, Km substrates, luminescence inhibition | P08659;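 note: plate controls were vehicle for no effect and reference inhibitor for full effect; nearly all actives have a fitted effect of over 55% in size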
Target sequence (P08659 whole entry, looked up): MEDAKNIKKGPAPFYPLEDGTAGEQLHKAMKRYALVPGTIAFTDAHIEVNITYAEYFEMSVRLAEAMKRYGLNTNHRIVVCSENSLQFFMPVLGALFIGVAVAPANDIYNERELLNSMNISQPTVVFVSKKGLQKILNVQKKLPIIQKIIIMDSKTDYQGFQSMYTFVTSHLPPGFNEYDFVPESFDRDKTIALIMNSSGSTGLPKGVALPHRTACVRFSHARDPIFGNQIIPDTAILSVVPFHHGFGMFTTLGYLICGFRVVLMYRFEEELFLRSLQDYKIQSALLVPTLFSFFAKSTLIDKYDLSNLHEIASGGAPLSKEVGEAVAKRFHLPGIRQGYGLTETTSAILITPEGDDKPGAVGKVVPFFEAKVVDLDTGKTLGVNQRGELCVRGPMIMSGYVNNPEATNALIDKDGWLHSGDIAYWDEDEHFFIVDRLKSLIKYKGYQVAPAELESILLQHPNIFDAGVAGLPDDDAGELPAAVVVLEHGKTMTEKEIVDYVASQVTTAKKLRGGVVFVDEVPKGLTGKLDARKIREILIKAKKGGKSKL
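Purified P. pyralis luciferase, 10 nM final, with Km-level 10 uM D-luciferin and 10 uM ATP in 50 mM Tris acetate pH 7.5, 10 mM Mg acetate, 0.01% Tween-20, 0.05% BSA; 6-point qHTS titration about 60 µM downward; luminescence read.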
ELG1 genotox: inducers of genotoxicity in HEK293T ELG1-luciferase cells. Potency, µM (top dose mostly 46 µM), without a hit: top-dose activity change, positive = activation, actives largely listed as activators. HEK293T ELG1-luciferase reporter, luminescence, 16 h. 1.3% of 330,000 active; note: % of control where 0% means no effect; nearly all actives have a fitted effect of over 60% in size
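Genotoxicity was scored as increased ELG1-luciferase reporter signal, measured by ONE-Glo luminescence (30 min, room temperature). Compound or vehicle exposure of the HEK293T reporter cells lasted 16 hr at 37°C.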
The depositor's hits bear a star; ? = inconclusive; / = not tested or not shown; [ ] = remark or other dose. Calls come from the whole dose curve; as a rule, active = well fitted curve in the direction sought with a large enough effect; inconclusive = small, poorly fitted or top-dose-only effect, or another doubt; inactive = no such curve, though single readings can be large; an effect the other way counts as inactive or inconclusive. Potency is the fitted concentration of half-maximal effect.

SMILES | SMN2 splice up | Rab9 prom act | NPC1 prom act | FLuc counter | ELG1 genotox
CNC(=O)Nc1ccccc1C(=O)NCc1ccccc1 | -9% | 0% | 1% | 0% | 2%
O=C(O)CCC(=O)Nc1ccc(N=Nc2ccccc2)cc1 | 10% | 16% | 12% | 11µM* | 10%
CCOC(=O)c1cnc(Nc2nc3ccccc3o2)nc1C | -33% | ? | ? | 0.38µM* | /
Cc1ccc(N(CC(=O)NC2CCCCC2)C(=O)CCCC(=O)Nc2ccccn2)cc1 | / | -2% | -3% | -2% | -3%
CCN(CC)c1ccc(/C=C(/C#N)c2nc3ccccc3[nH]2)c(OC(C)C)c1 | -65% | ? | 21% | 2.7µM* | 17%
CC(Sc1nnc(C2CC2)n1C)C(=O)Nc1ccc(N2CCOCC2)cc1 (configuration not stated) | / | 3% | 1% | 1% | 0%
CCC(CO)Nc1ncnc2c1cnn2-c1ccc(C)cc1 (configuration not stated) | / | / | / | 3.4µM* | /
O=C(O)c1cc(S(=O)(=O)Nc2ccc3cn[nH]c3c2)ccc1Cl | / | / | / | / | 3%
Cc1ccc(C)c([C@@H]2NC(=O)c3ccccc3N2)c1 | -10%[9.22 µM] | / | / | / | /
CSc1cnn(Cc2ccccc2)c(=O)c1SCc1ccccc1 | 9% | -2% | -1% | -9% | 2%
CCCCC/C=C\C/C=C\C/C=C\C/C=C\CCCC(=O)O[C@@H](CO)COC(=O)CCCCCCCCCCCCCCCCC | -10% | / | / | / | /
CC[C@@H]1OC(=O)[C@H](C)[C@H](O[C@@H]2C[C@](C)(OC)[C@H](O)[C@H](C)O2)[C@H](C)[C@H](O[C@@H]2O[C@@H](C)C[C@@H](N(C)C)[C@@H]2O)[C@](C)(O)C[C@H](C)C(=NOCOCCOC)[C@H](C)[C@H](O)[C@]1(C)O | -21%[20.6 µM] | / | / | / | /
COc1ccc(-c2cn3ccccc3n2)cc1OC | 18µM* | 3.2µM* | 3.2µM* | 3.4µM* | ?
COc1ccc(C(=O)COC(=O)c2cncc(Br)c2)cc1 | / | -4% | 1% | ? | -2%
CCCc1cc(C(=O)Nc2cc(C)on2)no1 | 5% | -5% | 2% | 21µM* | ?
COc1ccc2cc(C(=O)N(C)CC(=O)Nc3ccccc3Br)ccc2c1 | / | 26% | 11% | 21µM* | 1%
CC(=O)Nc1ccc(-c2cc(-c3ccc(NC(C)=O)cc3)nc(-c3ccccc3)n2)cc1 | 0% | -3% | -12% | 1% | 0%
COc1ccc(C(=O)Nc2ccc(NC(=O)c3cccs3)cc2)cc1OC | -3% | / | / | 0% | /
C=C(C(C)=O)C(O)c1ccco1 (configuration not stated) | -3% | / | / | / | /
Cc1cnc(NC(=O)c2ccc3c(c2)OCCO3)s1 | / | 0.1µM* | ? | 0.11µM* | ?
CCOC(=O)c1noc2ncn(CC(=O)Nc3ccccc3OC)c(=O)c12 | / | / | / | -6% | /
CCOC(=O)c1sc(N)c(C(=O)OC)c1C | / | 30% | 27% | 15µM* | 17%
CC(=O)c1sc(NC(=O)c2ccccc2)nc1-c1ccccc1 | 13µM* | 1µM* | 2µM* | 9.5µM* | ?
O=C(O)c1ccc(N/N=C/c2ccc3c(c2)OCO3)cc1 | / | -59% | -38% | 0.095µM* | ?
O=C(NCC1CCCO1)c1cccc(C(=O)NCC2CCCO2)c1 (configuration not stated) | / | 0% | -8% | -2% | 0%
Cc1nc(-c2ccc(S(=O)(=O)Oc3ccccc3Cl)s2)cs1 | / | -2% | -2% | ? | -9%
CCCOc1ccc(-c2nc(OC)c3ccccc3n2)cc1 | -10% | 3% | 19% | 13µM* | 5%
COc1nc(C)ccc1-c1noc(-c2cccnc2)n1 | / | ? | ? | 24µM* | ?
CCOC(=O)c1ccc(NC(=O)CCc2c(C)nc3nc[nH]n3c2=O)cc1 | 1% | / | / | 27µM* | /
O=C(/C=C/c1ccccc1[N+](=O)[O-])Nc1ccccc1 | 14µM* | 0.71µM* | 2µM* | 6µM* | ?
